High-throughput results from PubChem BioAssay.
Compounds with a hit are over-represented: about 5.8% of the library has one in this group of screens.
TRPV1 potentiator: HTS Assay for Compounds that Act as Potentiators of the Vanilloid Receptor 1. Transient receptor potential cation channel subfamily V member 1 (Homo sapiens), Q8NER1. TRPV1-expressing cells, Fluo-8 calcium influx, capsaicin EC20 potentiation. potentiation, % at 8.33 µM. 320,000 compounds, 0.02% hits; in the data active means potentiation above about 80%; inconclusive means between about 30% and that limit; further: 0% is about no effect
Target sequence (Q8NER1 whole entry, looked up): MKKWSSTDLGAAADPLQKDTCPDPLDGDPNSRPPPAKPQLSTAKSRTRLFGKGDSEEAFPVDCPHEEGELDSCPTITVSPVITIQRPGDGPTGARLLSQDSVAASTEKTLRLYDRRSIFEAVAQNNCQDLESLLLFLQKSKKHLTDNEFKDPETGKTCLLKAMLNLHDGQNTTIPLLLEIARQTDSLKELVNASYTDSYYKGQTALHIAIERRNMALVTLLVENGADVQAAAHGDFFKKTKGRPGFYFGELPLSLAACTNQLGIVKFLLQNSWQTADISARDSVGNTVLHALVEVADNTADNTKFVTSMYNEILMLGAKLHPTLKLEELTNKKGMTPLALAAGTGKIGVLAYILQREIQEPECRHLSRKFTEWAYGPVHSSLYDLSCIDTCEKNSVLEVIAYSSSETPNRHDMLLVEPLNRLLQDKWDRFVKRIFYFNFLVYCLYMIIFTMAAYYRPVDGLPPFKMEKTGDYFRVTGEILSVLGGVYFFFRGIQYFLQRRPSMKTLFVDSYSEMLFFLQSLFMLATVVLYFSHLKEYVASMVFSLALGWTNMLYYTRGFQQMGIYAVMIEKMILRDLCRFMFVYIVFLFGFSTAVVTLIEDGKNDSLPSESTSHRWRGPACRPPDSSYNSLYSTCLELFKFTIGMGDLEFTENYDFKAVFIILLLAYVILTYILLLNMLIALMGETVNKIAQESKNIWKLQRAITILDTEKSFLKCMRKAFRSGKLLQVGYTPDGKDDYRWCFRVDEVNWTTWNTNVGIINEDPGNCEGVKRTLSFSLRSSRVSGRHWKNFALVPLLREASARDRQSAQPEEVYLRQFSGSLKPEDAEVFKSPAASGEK
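Fluo-8 calcium influx in TRPV1-expressing cells, kinetic read (ex 480/em 520 nm). Compound added and read 3 min for agonist activity, followed by capsaicin at EC20 final and 2 min further read for enhancement.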
uPA generation: qHTS for Inhibitors of Cell Surface uPA Generation. cell surface uPA generation assay, qHTS. Potency, µM (doses to about 38.3 µM), for the others: at the top dose activity change, negative = inhibition, usual class: inhibitors. 330,000 compounds, 0.31% hits; active means well fitted inhibition curve with a large enough effect; inconclusive means small, poorly fitted or top-dose-only effect; inactive means no such curve, though single readings can be large or run the other way; tested in mouse RAW 264.7 cells; further: potency means the concentration at half of the fitted maximal effect; on the % scale 0 is the no-effect control and ±100 the full control effect; nearly all actives have a fitted effect of over 55% in size
RORg inh: qHTS for inhibitors of ROR gamma transcriptional activity; AID 2551, 2010; Potency, µM (series often up to 53.6 µM), inactives show at the highest dose activity change, negative = inhibition, actives largely listed as inhibitors; Nuclear receptor ROR-gamma (Mus musculus), P51450; Drosophila S2 Gal4-RORgamma UAS-luciferase reporter, 20 h; 310,000 compounds, 5.4% hits; further: potency means the concentration at half of the fitted maximal effect; on the % scale 0 is the no-effect control and ±100 the full control effect; nearly all actives have a fitted effect of over 60% in size
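In this cell-based reporter format, copper sulfate (700 uM final) drives Gal4–ROR gamma fusion expression from a metallothionein promoter in Drosophila Schneider cells; compounds preincubated 1 hr, reporter read after 20 hr at ambient temperature.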
TRPV1 agonist: HTS Assay for Compounds that Act as Agonists of the Vanilloid Receptor 1; TRPV1-expressing cells, Fluo-8 calcium influx, agonist mode; 320,000 compounds, 0.19% hits; activation, % at 8.33 µM; Transient receptor potential cation channel subfamily V member 1 (Homo sapiens), Q8NER1; in the data active means activation above about 80%; inconclusive means between about 30% and that limit; further: 0% is about no effect
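Fluo-8 calcium influx in TRPV1-expressing cells, kinetic read (ex 480/em 520 nm). Compound added and read 3 min for agonist activity, followed by capsaicin at EC20 final and 2 min further read for enhancement.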
VP16 counter: VP16 counterscreen qHTS for inhibitors of ROR gamma transcriptional activity; 310,000 compounds, 3.5% hits; Potency, µM (series often up to 53.6 µM), without a hit: top-dose activity, negative = inhibition, actives largely listed as inhibitors; AID 2546, 2010; Drosophila S2 Gal4-VP16 UAS-luciferase, luminescence, 20 h;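 further: Gal4-VP16 expression switched on by copper sulfate through the metallothionein promoter; potency means the concentration at half of the fitted maximal effect; on the % scale 0 is the no-effect control and ±100 the full control effect; nearly all actives have a fitted effect of over 50% in size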
Starred values were filed as active, the others as inactive; ? = inconclusive; . = no result shown; [ ] = remark or other dose. Unless noted, the call rests on the fitted dose curve; in most records, active means well fitted curve in the direction sought with a large enough effect; inconclusive means small, poorly fitted or top-dose-only effect, or another doubt; inactive means no such curve, though single readings can be large; an effect the other way counts as inactive or inconclusive.

SMILES	TRPV1 potentiator	uPA generation	RORg inh	TRPV1 agonist	VP16 counter
CCN(CC(=O)NC1CCS(=O)(=O)C1)S(=O)(=O)c1ccc(Br)cc1 (configuration not stated)	.	-4.9%	.	.	.
COc1ccc(-c2nnc(-c3ccc(C)cc3)o2)cc1	-15.2	0.5%	?	?	?
O=c1c2ccccc2[nH]c(=S)n1CCCN1CCC(Cc2ccccc2)CC1	5.2	-9.6%	7.94µM*	1.1	?
CC(C)C[C@H](NC(=O)[C@H](Cc1ccccc1)n1c(=O)[nH]c2ccccc2c1=O)C(=O)N1CCC(C(=O)O)CC1	6.7	8.1%	14.9%	-5.0	-2.7%
Nc1cccc2c1C(=O)N(CCOc1ccccc1F)C2=O	15.8	-1.4%	8.91µM*	-0.2	?
Cc1ccc(C)c(OCCn2c(CCNC(=O)C3CCCCC3)nc3ccccc32)c1	-22.2	.	.	2.2	.
CCOC(=O)N1CCN(C(=S)NC(=O)c2cc(Br)ccc2Cl)CC1	2.9	-2.1%	0.891µM*	0.1	5.01µM*
O=c1c2ccccc2nc(N/N=C/c2c(O)ccc3ccccc23)n1O	-7.7	-12.7%	0.891µM*	-4.3	12.6µM*
Cc1noc(/C=C/c2nn(C)cc2Cl)c1[N+](=O)[O-]	4.4	4.47µM*	?	2.0	?
Cc1ccc(C(=O)NCCOc2ccc(Cl)cc2)cc1	12.0	3.7%	?	?	?
CN(CCCNC(=O)c1cc2c(Cl)nc3ccccc3c2s1)Cc1ccccc1	-15.0	-7.6%	?	13.0	11.2µM*
COc1ccc(CNC(=O)C2CCN(S(=O)(=O)N3CCCC3)CC2)c(OC)c1	-2.4	4.4%	16.1%	-0.4	-2.5%
OC1CCC2Cc3ccccc3N=C12 (configuration not stated)	.	.	8.8%	.	-8.7%
CCCCN1C(=S)NC[C@@H]1c1ccccc1	0.1	-2.0%	2.82µM*	-2.9	12.6µM*
CC(=O)OC[C@H]1O[C@@H](O/N=C(\C)CCN2CCCCc3nc(C)c(C)cc32)[C@H](OC(C)=O)[C@@H](OC(C)=O)[C@H]1OC(C)=O	.	.	-0.6%[10 µM]	.	7.3%[10 µM]
COc1ccc(OC)c(CN2CCN(C(=O)[C@@H](NC(=O)c3cccc(C)c3)C(C)C)CC2)c1	-10.7	1.5%	.	2.2	.
COc1ccc(/C=C/C(=O)NC(=S)NNC(=O)c2cccs2)cc1	3.2	-17.5%	2µM*	-0.2	22.4µM*
CCCCc1ccc(NC(=S)Nc2ccc(Cl)c(S(=O)(=O)N(C)C)c2)cc1	-8.3	-1.5%	11.2µM*	-2.9	?
Cc1ccc(C(=O)Nc2nc(COc3ccccc3)cs2)s1	5.1	-9.9%	10µM*	?	-14.8%
O=C(CCCN1C(=O)S/C(=C\c2ccccc2)C1=O)NNC(=O)c1ccccc1O	3.1	0.8%	0.447µM*	-2.1	2.51µM*
CC(=O)N1CC=CC1(CC(C)C)C(=O)O (configuration not stated)	.	.	3.4%	.	2.1%
CC1(C)C(c2ccco2)=[N+]([O-])C2(CCCCC2=O)N1O (configuration not stated)	13.2	-0.1%	-17.7%	-0.9	-0.6%
Cc1cc(C)nc(NN2C(=O)/C(=C/c3ccccc3)SC2=S)n1	-5.2	10.2%	12.6µM*	-2.1	-11.6%
COC(=O)c1sccc1NC(=S)Nc1ccc(F)cc1F	-3.8	8.7%	5.62µM*	0.1	?
Cc1ccccc1-c1cc(-c2ccccc2O)n[nH]1	-2.4	3.1%	5.62µM*	3.0	?
SMILES	TRPV1 potentiator	uPA generation	RORg inh	TRPV1 agonist	VP16 counter
Brc1ccccc1-c1nc2c3ccccc3ncn2n1	-10.8	-16.6%	.	27.3	.
C=CCOC(=O)N[C@H](c1ccco1)C(C(C)=O)C(C)=O	.	.	-2.3%	.	7.5%
COc1ccc(-c2ccc(OC)c(C3C4C=CCCC4(C)C(=O)N3Cc3ccccc3)c2)cc1 (configuration not stated)	.	.	-13.3%	.	5.9%
COc1cccc(OC)c1C(=O)NC(=S)NCc1cccnc1	7.8	-21.5%	-8.5%	1.2	-4.2%
CCOc1ccc(CCNC(=O)c2ccc3nc(N4CCOCC4)sc3c2)cc1OCC	5.2	-0.9%	20.1%	5.8	16.2%
CCC(C)Nc1c2c(nc3c(-c4ccccc4)c(C)nn13)CCC2 (configuration not stated)	-5.5	.	10µM*	12.7	-12.1%
O=C(O/N=C1\CCS(=O)(=O)c2sccc21)C1CC1	5.7	9.9%	40.8%	-1.7	-2.4%[10 µM]
C=CCn1c(CSCc2ccccc2)nnc1SCC(=O)NCc1ccccc1	.	-1.4%	-9.3%	.	-2.5%
CCn1c(Cc2ccccc2)n[nH]c1=S	3.0	-4.2%	?	-5.6	-25.0%
COc1cc(/C=N/NC(=O)CCc2ccccc2)ccc1O	-0.4	-2.4%	10.8%	-1.0	-1.3%
C[C@H]1O[C@@H](n2cnc3c(N)ncnc32)C[C@@H]1OP(=O)(O)OP(=O)(O)OP(=O)(O)O	.	.	-15.3%	.	3.9%
COc1ccccc1/C=C/C(=O)NC(=S)Nc1ccccn1	4.6	-1.7%	4.47µM*	-4.2	5.62µM*
Cc1occc1-c1nnc(SCC(=O)c2ccc(F)cc2)n1Cc1ccco1	1.9	-3.1%	15.9%	7.7	20.4%
Cc1ccc(N(C(=O)Cn2nnc(-c3ccc(F)cc3)n2)C(C(=O)NC(C)(C)C)c2ccncc2)cc1 (configuration not stated)	19.4	-6.1%	39.4%	-0.9	1.9%
COc1ccc(CNCCC(c2ccc(OC(C)C)cc2)C(C)C)cc1OC (configuration not stated)	-13.5	.	-27.5%	11.6	-24.7%
Clc1ccc(-c2nc3ccccn3c2CN2CCCCC2)cc1	-14.5	-10.1%	17.8µM*	5.7	-5.0%
O=S(=O)(NCc1ccncc1)c1ccccc1	1.5	-3.3%	18.4%	-1.6	15.8µM*
Cc1cccc(N(Cc2cc(=O)[nH]c3ccccc23)C(=O)CCl)c1	-3.8	7.08µM*	17.8µM*	-1.9	?
O=C(NNC1=Nc2cccc3cccc1c23)c1ccc(Br)cc1	7.7	0.1%	0.708µM*	1.0	2µM*
